# PubChem BioAssay AID504374 (National Center for Advancing Translational Sciences (NCATS), 2011)
# Values joined by “and” are separate entries in the source; they are usually repeats but may differ in a detail not shown here. Equal values may be shown once. About 100 (6.7%) of roughly 1,500 compounds were called active. Inconclusive results (about 7%) are left out. Many of the other results were omitted from the sample, so actives are more common in it than they were. Unmarked numbers belong to inactive results. Calls follow the shape of the dose curve; as a rule, active = well fitted inhibition curve with a large enough effect; inconclusive = small, poorly fitted or top-dose-only effect, or effect the other way; inactive = flat fitted curve, though single readings scatter.
# Target: Runt-related transcription factor 1 (Homo sapiens) + Core-binding factor subunit beta (Homo sapiens) (UniProt Q01196+Q13951)
# Sequence (Q01196 whole entry, looked up): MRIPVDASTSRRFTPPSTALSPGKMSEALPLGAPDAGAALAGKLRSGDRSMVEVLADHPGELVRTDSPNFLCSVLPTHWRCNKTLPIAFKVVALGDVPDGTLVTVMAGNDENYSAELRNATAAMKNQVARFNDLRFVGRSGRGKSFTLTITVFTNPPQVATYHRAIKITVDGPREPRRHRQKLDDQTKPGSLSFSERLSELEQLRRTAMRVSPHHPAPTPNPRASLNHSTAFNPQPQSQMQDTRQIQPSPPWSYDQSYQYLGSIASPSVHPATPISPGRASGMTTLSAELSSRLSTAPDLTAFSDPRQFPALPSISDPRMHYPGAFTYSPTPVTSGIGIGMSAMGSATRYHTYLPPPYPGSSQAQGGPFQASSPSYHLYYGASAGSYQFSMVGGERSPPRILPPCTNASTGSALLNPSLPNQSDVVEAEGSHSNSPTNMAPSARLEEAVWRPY
# Sequence (Q13951 whole entry, looked up): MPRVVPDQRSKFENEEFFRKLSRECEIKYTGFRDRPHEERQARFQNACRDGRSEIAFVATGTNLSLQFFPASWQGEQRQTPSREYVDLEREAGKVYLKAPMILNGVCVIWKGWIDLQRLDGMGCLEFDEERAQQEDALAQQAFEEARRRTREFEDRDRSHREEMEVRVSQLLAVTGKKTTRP
# Test: qHTS Assay for Compounds Blocking the Interaction Between CBF-beta and RUNX1 for the Treatment of Acute Myeloid Leukemia: Hit Validation; also: nearly all actives have a fitted effect of over 60% in size
# Details: AlphaScreen CBFb-His/RUNX1-biotin binding; series mostly up to 59.8 µM; activity, negative = inhibition: at the top concentration
# Excerpt: NIH Chemical Genomics Center [NCGC]
# NIH Molecular Libraries Probe Production centers Network [MLPCN]
# Assay Submitter (PI): Paul Liu
# Core Binding Factor (CBF) abnormalities are associated with 20-25% of all acute myeloid leukemias (AML), of which 5-10% are further sub classified as acute myelomonocytic leukemia with eosinophilia, also known as M4Eo in the FAB classification scheme. This subtype of leukemia is usually associated with chromosome 16 inversion (p13:q22). Chromosome 16 inversion results in formation of the fusion oncogene CBFB-MYH11, which encodes the fusion protein CBF-beta-SMMHC.
# It has been hypothesized that the interference of CBF-beta and RUNX1 binding could have therapeutic implications for patients with CBF mediated leukemias. We developed a CBF-beta and RUNX1 binding assay in AlphaScreenTM format and optimized it for high throughput screening to search for inhibitors. The goal of this project is to screen MLPCN's compound collection (MLSMR) for identifying the inhibitors of the interaction between CBF-beta and RUNX1 proteins as research probes. If these probes work well in the animal models, the ultimate goal of this project is to development a new drug treatment for this disease.
# This assay can not be used to assess how apparent inhibitors interfere with protein binding, and whether inhibitors specifically bind to either protein. Disruption of this protein-protein interaction, through any mechanism, is the intended target activity.
# The present data set was run to confirm the activity of hits from the primary screen.
# NCGC Assay Protocol Summary:
# Step, Parameter, Description
# (1) Reagent, 3 uL CBFb-His/RUNX1-biotin mix incubated together for 20 minutes at room temperature (30 nM each)
# (2) Compound or control, 23 nL compound stock solution
# (3) Incubation, 15 minutes at Room temperature
# (4) Reagent, 1 uL 50 ng each of beads (Nickel beads and streptavidin beads)
# (5) Incubation, 90 minutes at Room temperature
# (6) Detection, Excitation=365 nm Emission=440 nm, Envision reader in AlphaScreenTM mode
# Keywords: MLSMR, MLPCN, NIH Roadmap, qHTS, NCGC, Core binding factor, CBF, CBF-beta, Acute myeloid leukemia
# % is scaled to controls: 0 for no effect and ±100 for the full control effect; potency is read from the fitted curve at half-maximal effect.
Compound,Potency,"activity, negative = inhibition"
Cc1cc(C(=O)Nc2ccccc2)nn1C(C)(C)C,–,2.7%
CCOC(=O)C(O)(c1ccc(NC(=O)c2ccc(Cl)c(Cl)c2)cc1)C(F)(F)F (configuration not stated),–,5.28%
CCCC(=O)c1ccc(CP(=O)(OCC)OCC)o1,–,-2.26%
C=CCn1c(O)c(C(C)=NCC2CCCO2)c(=O)[nH]c1=O (configuration not stated),–,1.56%
CCCCn1c(O)c(/C=N/N2CCOCC2)c(=O)[nH]c1=S,–,-5.68%
CC(C)[C@H]1C(=O)N2CCC[C@H]2[C@]2(O)O[C@](NC(=O)[C@@H]3C=C4c5cccc6[nH]cc(c56)C[C@H]4N(C)C3)(C(C)C)C(=O)N12,6.87 µM (active),–
CC(C)C[C@H]1C(=O)N2CCCC2[C@]2(O)O[C@](NC(=O)[C@@H]3C=C4c5cccc6[nH]cc(c56)CC4N(C)C3)(C(C)C)C(=O)N12 (some centres not stated),7.91 µM (active) and 7.05 µM (active),–
CCCC(=O)c1cc(CP(=O)(OCC)OCC)oc1C,–,-4.76%
CNC(=O)O/N=C(\C)Cc1nnn(-c2cc(C)on2)n1,–,-1.93%
Cn1c(O)c(C(=Nc2ccc(F)cc2)c2ccccc2Cl)c(=O)n(C)c1=O,–,-4.1%
Cc1cc(OC(=O)N(C)C)nc2c1c(C)nn2C,–,-3.55%
CC(C)[C@@]1(NC(=O)[C@H]2CC3c4cccc5[nH]cc(c45)C[C@H]3N(C)C2)O[C@@]2(O)C3CCCN3C(=O)[C@@H](Cc3ccccc3)N2C1=O (some centres not stated),25 µM (active),–
CC(C)C(N)C(=O)OCCOCn1cnc2c(=O)[nH]c(N)nc21 (configuration not stated),0.705 µM (active),–
CN1C(=O)C(=Cc2cccnc2)C(=O)N(C)C1=O,–,-6.91%
CCC(=NCc1ccco1)c1c(O)n(-c2ccccc2C)c(=O)[nH]c1=O,–,-0.548%
CCC(=NCc1cccnc1)c1c(O)n(-c2ccccc2C)c(=O)[nH]c1=O,–,0.638%
COc1cccc(C(=O)N2CCC3(CC2)OCCO3)c1,–,2.46%
C/C=C/CC1(CC)C(=O)NC(=S)NC1=O,–,-1.71%
COc1ccc(CN2C(=O)NC(=O)/C(=C/c3ccc(OC)c(OC)c3OC)C2=O)cc1,–,9.53%
CCC(C)n1c(O)c(C=NCCc2ccccc2)c(=O)[nH]c1=S (configuration not stated),–,-0.764%
NC(Cc1cc(O)c(O)cc1O)C(=O)O (configuration not stated),2.51 µM (active),–
Cn1c(O)c(C(=Nc2ccc(F)cc2)c2ccccc2)c(=O)n(C)c1=O,–,-2.33%
C[C@H]1CC[C@H]2NCCN[C@H]2C1,–,4.76%
CCn1nc(-c2ccccc2)nc2c(=O)n(C)c(=O)nc1-2,1.12 µM (active),–
CCC(=Nc1cccc(C(F)(F)F)c1)c1c(O)n(C)c(=O)n(C)c1=O,–,2.46%
Cc1ccc(-n2c(O)c(C=N)c(=O)n(-c3ccc(C)cc3)c2=O)cc1,–,-1.55%
COP(=O)(Cc1ccc(C#N)o1)OC,–,-0.622%
